About 8,800 targets were measured; listed, in parts, are those with a hit and a random draw of the rest. About 0.5% of all pairs of compound and target were hits.
Each target was assayed with COc1cc(Nc2ncc3c(n2)-c2ccc(Cl)cc2C(c2c(F)cccc2OC)=NC3)ccc1C(=O)O [alisertib] (assay: log2 fold change, soluble protein after heating vs DMSO (PISA); higher = thermal stabilisation; K562 lysate, 10 uM; active = over 0.2 and 3.5 SD of the protein, either way, in both replicates (recomputed)).
Summary of the method: (§1)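 To prepare the extract, K562 pellets were dounce-homogenised in PBS pH 7.4 with 1 mM MgCl2, giving crude material at 1 mg/mL protein. This was treated with 10 μM compound for 30 min, then heated in aliquots for 3 min over 48°C-58°C before pooling and addition of NP-40 to 0.5% at 4°C. Centrifugation at 21,000xg for 90 min left soluble protein in the supernatant, which TMTpro 16plex LC-MS/MS quantified with equalised channel sums. Results are log-two fold changes in thermal stability compared with solvent controls, from duplicates.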

UniProt Q7L8L6, sequence (Q7L8L6 whole entry, looked up): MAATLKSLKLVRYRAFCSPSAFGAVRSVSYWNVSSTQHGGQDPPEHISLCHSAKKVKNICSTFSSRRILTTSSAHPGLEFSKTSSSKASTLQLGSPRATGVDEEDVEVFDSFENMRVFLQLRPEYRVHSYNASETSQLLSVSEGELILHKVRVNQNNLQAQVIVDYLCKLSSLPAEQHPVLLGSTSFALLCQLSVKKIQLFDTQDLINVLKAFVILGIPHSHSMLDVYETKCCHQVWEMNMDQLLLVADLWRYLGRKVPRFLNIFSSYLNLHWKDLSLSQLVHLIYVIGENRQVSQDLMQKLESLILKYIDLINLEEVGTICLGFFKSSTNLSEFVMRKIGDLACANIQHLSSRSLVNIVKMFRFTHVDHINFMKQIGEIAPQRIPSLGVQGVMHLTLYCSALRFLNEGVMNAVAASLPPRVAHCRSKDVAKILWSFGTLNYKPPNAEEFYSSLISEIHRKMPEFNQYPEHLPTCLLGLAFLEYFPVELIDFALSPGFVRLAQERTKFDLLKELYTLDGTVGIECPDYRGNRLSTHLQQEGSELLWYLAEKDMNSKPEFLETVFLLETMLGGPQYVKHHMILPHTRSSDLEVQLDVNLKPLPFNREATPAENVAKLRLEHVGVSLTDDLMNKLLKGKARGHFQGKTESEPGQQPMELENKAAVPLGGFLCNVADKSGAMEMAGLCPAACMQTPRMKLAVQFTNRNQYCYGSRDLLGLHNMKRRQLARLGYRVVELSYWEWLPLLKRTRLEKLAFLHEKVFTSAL
UniProt Q8NEZ5, sequence (Q8NEZ5 whole entry, looked up): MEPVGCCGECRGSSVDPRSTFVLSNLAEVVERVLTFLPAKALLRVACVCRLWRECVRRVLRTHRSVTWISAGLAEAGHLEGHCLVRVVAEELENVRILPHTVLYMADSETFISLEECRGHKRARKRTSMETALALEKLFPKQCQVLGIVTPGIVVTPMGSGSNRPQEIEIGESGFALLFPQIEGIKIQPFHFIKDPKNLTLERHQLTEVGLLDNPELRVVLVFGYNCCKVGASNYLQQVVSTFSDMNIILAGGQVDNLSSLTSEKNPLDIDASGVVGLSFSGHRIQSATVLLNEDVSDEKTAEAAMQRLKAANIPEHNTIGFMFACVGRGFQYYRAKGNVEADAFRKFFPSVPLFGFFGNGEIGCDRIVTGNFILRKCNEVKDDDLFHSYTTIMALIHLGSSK
UniProt Q96RT1, sequence (Q96RT1 whole entry, looked up): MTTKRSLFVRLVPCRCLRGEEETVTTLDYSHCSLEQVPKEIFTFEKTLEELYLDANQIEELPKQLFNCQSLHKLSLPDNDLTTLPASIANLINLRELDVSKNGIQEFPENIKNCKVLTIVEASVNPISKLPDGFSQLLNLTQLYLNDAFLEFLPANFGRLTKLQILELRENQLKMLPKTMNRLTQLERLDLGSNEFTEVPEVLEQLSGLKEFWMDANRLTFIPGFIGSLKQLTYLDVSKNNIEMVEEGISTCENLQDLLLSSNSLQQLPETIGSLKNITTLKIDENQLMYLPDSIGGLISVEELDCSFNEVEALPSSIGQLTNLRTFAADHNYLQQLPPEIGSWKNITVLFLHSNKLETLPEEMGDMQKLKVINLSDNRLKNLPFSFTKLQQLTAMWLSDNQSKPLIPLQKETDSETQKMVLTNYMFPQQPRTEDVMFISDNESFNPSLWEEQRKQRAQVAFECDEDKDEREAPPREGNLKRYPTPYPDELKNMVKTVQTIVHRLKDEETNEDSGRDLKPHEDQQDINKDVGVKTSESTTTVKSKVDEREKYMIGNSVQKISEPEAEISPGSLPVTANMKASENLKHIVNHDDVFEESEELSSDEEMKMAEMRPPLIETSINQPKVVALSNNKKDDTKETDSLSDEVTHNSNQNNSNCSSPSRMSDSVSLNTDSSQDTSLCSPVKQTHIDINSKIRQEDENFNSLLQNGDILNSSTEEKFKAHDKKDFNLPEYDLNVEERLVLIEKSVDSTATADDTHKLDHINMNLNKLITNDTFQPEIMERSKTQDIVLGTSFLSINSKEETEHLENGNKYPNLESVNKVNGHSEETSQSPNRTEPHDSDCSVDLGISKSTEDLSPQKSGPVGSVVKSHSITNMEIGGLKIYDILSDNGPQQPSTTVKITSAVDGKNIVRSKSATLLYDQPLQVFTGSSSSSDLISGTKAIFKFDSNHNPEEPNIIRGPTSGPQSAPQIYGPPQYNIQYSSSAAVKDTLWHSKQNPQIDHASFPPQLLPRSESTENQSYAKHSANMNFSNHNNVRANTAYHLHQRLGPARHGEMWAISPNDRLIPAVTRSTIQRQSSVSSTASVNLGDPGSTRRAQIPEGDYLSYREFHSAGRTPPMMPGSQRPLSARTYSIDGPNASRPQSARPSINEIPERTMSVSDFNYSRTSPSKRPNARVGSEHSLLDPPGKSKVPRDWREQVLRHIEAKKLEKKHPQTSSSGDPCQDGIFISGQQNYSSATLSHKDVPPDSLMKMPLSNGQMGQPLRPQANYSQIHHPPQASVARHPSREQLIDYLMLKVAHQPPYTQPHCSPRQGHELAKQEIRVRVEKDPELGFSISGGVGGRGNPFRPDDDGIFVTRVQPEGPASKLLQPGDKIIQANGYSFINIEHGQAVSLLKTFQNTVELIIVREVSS
UniProt A6NHQ2, sequence (A6NHQ2 whole entry, looked up): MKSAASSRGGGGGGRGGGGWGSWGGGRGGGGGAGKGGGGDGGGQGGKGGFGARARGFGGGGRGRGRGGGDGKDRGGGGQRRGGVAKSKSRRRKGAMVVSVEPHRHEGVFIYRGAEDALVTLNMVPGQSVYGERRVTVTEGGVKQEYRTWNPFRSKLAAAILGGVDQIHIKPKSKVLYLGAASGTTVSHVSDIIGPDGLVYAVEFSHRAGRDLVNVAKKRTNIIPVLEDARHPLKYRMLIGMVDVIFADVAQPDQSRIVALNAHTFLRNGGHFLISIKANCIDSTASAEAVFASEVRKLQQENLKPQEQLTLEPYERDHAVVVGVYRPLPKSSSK
UniProt Q9UJY4, sequence (Q9UJY4 whole entry, looked up): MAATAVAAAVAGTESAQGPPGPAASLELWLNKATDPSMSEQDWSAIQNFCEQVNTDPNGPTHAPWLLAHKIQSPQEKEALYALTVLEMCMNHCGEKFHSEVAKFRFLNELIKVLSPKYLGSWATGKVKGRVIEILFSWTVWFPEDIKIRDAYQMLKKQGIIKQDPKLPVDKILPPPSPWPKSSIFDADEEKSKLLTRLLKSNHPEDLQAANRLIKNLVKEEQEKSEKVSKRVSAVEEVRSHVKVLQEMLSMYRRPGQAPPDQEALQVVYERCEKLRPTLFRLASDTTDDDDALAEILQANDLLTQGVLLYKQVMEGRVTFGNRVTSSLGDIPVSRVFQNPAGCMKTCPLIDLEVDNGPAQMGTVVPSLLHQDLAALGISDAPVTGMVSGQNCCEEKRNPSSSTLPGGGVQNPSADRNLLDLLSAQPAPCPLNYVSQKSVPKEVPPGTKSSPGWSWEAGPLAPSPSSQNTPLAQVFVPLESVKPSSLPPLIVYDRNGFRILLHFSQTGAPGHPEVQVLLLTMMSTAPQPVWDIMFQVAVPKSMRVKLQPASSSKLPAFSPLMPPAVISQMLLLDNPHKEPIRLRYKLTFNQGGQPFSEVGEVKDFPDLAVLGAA
UniProt Q9BPY3, sequence (Q9BPY3 whole entry, looked up): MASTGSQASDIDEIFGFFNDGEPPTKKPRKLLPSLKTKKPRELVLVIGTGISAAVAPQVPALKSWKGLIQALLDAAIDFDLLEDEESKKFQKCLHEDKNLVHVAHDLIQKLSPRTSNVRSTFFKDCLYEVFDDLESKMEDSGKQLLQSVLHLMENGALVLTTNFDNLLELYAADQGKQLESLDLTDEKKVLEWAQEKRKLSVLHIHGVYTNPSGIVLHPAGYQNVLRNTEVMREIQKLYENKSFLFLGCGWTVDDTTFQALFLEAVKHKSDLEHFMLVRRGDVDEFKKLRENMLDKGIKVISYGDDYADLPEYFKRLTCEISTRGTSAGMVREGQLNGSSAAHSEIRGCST
UniProt P62942, sequence (P62942 whole entry, looked up): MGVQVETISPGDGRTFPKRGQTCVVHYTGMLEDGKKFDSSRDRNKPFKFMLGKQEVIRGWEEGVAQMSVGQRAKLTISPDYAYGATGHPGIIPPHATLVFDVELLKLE
UniProt O95571, sequence (O95571 whole entry, looked up): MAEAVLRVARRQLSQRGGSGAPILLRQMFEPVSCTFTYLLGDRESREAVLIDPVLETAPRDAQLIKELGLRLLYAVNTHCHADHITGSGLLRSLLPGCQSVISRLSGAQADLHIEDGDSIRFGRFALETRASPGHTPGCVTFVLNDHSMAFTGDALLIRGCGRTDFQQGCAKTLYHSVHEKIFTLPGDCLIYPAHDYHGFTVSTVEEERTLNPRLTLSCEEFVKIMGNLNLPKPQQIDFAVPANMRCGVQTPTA
UniProt Q8TB52, sequence (Q8TB52 whole entry, looked up): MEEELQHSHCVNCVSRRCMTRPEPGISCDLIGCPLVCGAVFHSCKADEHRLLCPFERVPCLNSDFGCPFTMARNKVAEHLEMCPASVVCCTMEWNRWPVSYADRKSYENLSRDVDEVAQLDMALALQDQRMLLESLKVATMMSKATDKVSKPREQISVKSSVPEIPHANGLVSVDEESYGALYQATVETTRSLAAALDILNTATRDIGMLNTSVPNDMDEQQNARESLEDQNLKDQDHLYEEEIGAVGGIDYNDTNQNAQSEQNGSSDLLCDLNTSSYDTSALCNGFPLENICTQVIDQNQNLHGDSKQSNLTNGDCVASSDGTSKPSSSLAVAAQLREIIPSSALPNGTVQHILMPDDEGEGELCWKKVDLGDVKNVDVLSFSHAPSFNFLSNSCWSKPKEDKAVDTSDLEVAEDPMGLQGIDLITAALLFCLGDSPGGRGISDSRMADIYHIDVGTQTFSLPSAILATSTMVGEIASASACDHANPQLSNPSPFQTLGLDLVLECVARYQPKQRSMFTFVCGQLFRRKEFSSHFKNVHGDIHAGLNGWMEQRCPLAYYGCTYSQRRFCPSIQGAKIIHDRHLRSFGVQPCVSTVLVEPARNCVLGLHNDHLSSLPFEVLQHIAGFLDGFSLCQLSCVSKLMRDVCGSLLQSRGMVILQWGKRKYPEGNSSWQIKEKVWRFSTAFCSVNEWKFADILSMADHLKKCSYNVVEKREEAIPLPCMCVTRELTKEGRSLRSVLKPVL

Target | log2 fold change
FARSA (UniProt Q9Y285) | 0.01 (inactive)
FECH isoform 2 (UniProt P22830) | -0.191 (inactive)
EBP (UniProt Q15125) | -0.036 (inactive)
EP300 (UniProt Q09472) | -0.121 (inactive)
EP400 isoform 5 (UniProt Q96L91) | 0.004 (inactive)
ESRRA (UniProt P11474) | -0.045 (inactive)
DUS2 (UniProt Q9NX74) | -0.007 (inactive)
GCLM (UniProt P48507) | 0.05 (inactive)
GGT7 (UniProt Q9UJ14) | -0.015 (inactive)
EMP3 (UniProt P54852) | 0.053 (inactive)
FANCI (UniProt Q9NVI1) | 0 (inactive)
FAM118B (UniProt Q9BPY3) | -0.011 (inactive)
GFPT1 (UniProt Q06210) | 0.005 (inactive)
FKBP1A (UniProt P62942) | 0.105 (inactive)
EDARADD (UniProt Q8WWZ3) | -0.075 (inactive)
FIBP (UniProt O43427) | 0.012 (inactive)
EHD2 (UniProt Q9NZN4) | -0.015 (inactive)
FADS1, A0A0A0MR51 | -0.008 (inactive)

Target | log2 fold change
GALNT2 (UniProt Q10471) | 0.028 (inactive)
FASTKD5 (UniProt Q7L8L6) | 0.002 (inactive)
FBLL1 (UniProt A6NHQ2) | 0.012 (inactive)
DTWD1 (UniProt Q8N5C7) | 0 (inactive)
GGA2 (UniProt Q9UJY4) | 0.038 (inactive)
FYB1 isoform 3 (UniProt O15117) | -0.012 (inactive)
DYRK1A (UniProt Q13627) | -0.008 (inactive)
DUS3L (UniProt Q96G46) | -0.02 (inactive)
ERI1 (UniProt Q8IV48) | -0.015 (inactive)
FBXO9 (UniProt Q9UK97) | -0.011 (inactive)
ERBIN isoform 8 (UniProt Q96RT1) | -0.028 (inactive)
ENY2 (UniProt Q9NPA8) | 0.024 (inactive)
EEF1AKNMT (UniProt Q8N6R0) | -0.02 (inactive)
EEF1A1, A0A087WVQ9 | -0.073 (inactive)
ETHE1 (UniProt O95571) | 0.094 (inactive)
FBXO22 (UniProt Q8NEZ5) | 0.034 (inactive)
FASTKD2 (UniProt Q9NYY8) | 0.021 (inactive)
FBXO30 (UniProt Q8TB52) | -0.014 (inactive)

Each target was assayed with COc1cc2nc(-c3cc(F)ccc3O)nc(N[C@@H]3CNC[C@H]3C(C)(C)O)c2cc1OC in the same assay as above.
Summary of the method: as §1

Target | log2 fold change
FARSA (UniProt Q9Y285) | 0.017 (inactive)
FECH isoform 2 (UniProt P22830) | 0.225 (inactive)
EBP (UniProt Q15125) | 0.048 (inactive)
EP300 (UniProt Q09472) | -0.056 (inactive)
EP400 isoform 5 (UniProt Q96L91) | 0.023 (inactive)
ESRRA (UniProt P11474) | -0.029 (inactive)
DUS2 (UniProt Q9NX74) | 0.013 (inactive)
GCLM (UniProt P48507) | 0.002 (inactive)
GGT7 (UniProt Q9UJ14) | 0.044 (inactive)
EMP3 (UniProt P54852) | 0.052 (inactive)
FANCI (UniProt Q9NVI1) | 0.01 (inactive)
FAM118B (UniProt Q9BPY3) | -0.043 (inactive)
GFPT1 (UniProt Q06210) | 0.007 (inactive)
FKBP1A (UniProt P62942) | -0.076 (inactive)
EDARADD (UniProt Q8WWZ3) | 0.027 (inactive)
FIBP (UniProt O43427) | 0.002 (inactive)
EHD2 (UniProt Q9NZN4) | 0.071 (inactive)
FADS1, A0A0A0MR51 | -0.067 (inactive)

Target | log2 fold change
GALNT2 (UniProt Q10471) | -0.021 (inactive)
FASTKD5 (UniProt Q7L8L6) | 0.072 (inactive)
FBLL1 (UniProt A6NHQ2) | 0.005 (inactive)
DTWD1 (UniProt Q8N5C7) | 0.005 (inactive)
GGA2 (UniProt Q9UJY4) | 0.023 (inactive)
FYB1 isoform 3 (UniProt O15117) | -0.014 (inactive)
DYRK1A (UniProt Q13627) | 0.017 (inactive)
DUS3L (UniProt Q96G46) | 0.036 (inactive)
ERI1 (UniProt Q8IV48) | -0.02 (inactive)
FBXO9 (UniProt Q9UK97) | -0.402 (active)
ERBIN isoform 8 (UniProt Q96RT1) | -0.001 (inactive)
ENY2 (UniProt Q9NPA8) | -0.019 (inactive)
EEF1AKNMT (UniProt Q8N6R0) | 0.027 (inactive)
EEF1A1, A0A087WVQ9 | 0.026 (inactive)
ETHE1 (UniProt O95571) | 0.022 (inactive)
FBXO22 (UniProt Q8NEZ5) | 0.013 (inactive)
FASTKD2 (UniProt Q9NYY8) | -0.033 (inactive)
FBXO30 (UniProt Q8TB52) | -0.006 (inactive)
